Results: the supplement of paper PMC12340641

What was measured:
[1] = target: IKZF1 (dCK*-IKZF1 fusion in HEK293FT) (UniProt Q13422); assay: inhibition of IKZF1 HTRF signal (DMSO = 0%, pomalidomide 10 uM = 100%); higher = lower IKZF1 protein level; settings: compound concentration: 5 uM, overnight (~20 h)
How it was run: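 Percent inhibition of IKZF1 signal was calculated per plate with vehicle and a reference degrader as anchors. The anchors were 0% for vehicle and 100% for the degrader, applied to background-subtracted 665/620 nm time-resolved FRET ratios from a commercial HTRF total-IKZF1 kit. Signal came from HEK293FT cells stably expressing an IKZF1 fusion, treated overnight at 37 °C with 5 μM compound in single wells of 384-well plates.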

HEK293FT dCK*-only = assay: relative growth in counter assay (no AraC = 100%, AraC + DMSO = 0%); higher = more growth rescue independent of IKZF1; settings: compound concentration: 5 uM; AraC concentration: 0.3 uM; overnight pretreatment + 4 days AraC
How it was run: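 Nuclei were counted by imaging after Hoechst 33342 staining on day 5, in HEK293FT cells (300/well, 384-well) expressing only an engineered kinase construct. Compound at 5 μM went in 2 h after seeding, followed after overnight at 37 °C by a nucleoside suicide substrate at 0.3 μM plus medium for 4 days. Per plate, wells lacking suicide substrate defined 100% and those with substrate plus vehicle defined 0%.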

HEK293FT dCK*-IKZF1 = assay: relative growth recovery (pomalidomide 10 uM = 100%, DMSO = 0%); higher = more growth rescue (IKZF1 fusion degradation); settings: compound concentration: 5 uM; AraC concentration: 0.3 uM; overnight pretreatment + 4 days AraC
How it was run: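 Means of duplicates from different days are given for growth recovery, normalised per plate against a reference degrader and vehicle. The reference degrader set the 100% level and vehicle the 0% level. HEK293FT cells stably expressing a deoxycytidine kinase–IKZF1 fusion (300/well, 384-well) received 5 μM compound 2 h after seeding and, after overnight at 37 °C, 0.3 μM of a nucleoside suicide substrate plus medium for 4 days. Nuclei stained with Hoechst 33342 were then counted by whole-well imaging on day 5.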

Sequence of IKZF1 (dCK*-IKZF1 fusion in HEK293FT) (Q13422 whole entry, looked up, the tested form may be a part): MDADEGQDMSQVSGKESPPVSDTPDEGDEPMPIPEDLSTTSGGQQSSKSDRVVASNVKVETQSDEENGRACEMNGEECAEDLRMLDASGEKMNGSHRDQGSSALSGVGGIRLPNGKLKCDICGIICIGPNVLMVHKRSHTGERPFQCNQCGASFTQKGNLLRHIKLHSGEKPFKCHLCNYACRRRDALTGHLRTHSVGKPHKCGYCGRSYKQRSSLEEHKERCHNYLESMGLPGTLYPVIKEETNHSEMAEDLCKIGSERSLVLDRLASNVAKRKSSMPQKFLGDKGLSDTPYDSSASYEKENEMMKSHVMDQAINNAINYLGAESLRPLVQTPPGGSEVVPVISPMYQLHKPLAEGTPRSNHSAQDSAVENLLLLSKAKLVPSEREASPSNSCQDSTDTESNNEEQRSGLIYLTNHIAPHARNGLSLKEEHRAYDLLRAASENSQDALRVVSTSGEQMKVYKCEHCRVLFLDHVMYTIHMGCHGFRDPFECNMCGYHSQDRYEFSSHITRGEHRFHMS

Structure (SMILES) | inhibition of IKZF1 HTRF signal [1] [%] | relative growth in counter assay (HEK293FT dCK*-only) [%] | relative growth recovery (HEK293FT dCK*-IKZF1) [%]
COC(=O)Nc1nc2ccc(C(=O)c3ccccc3)cc2[nH]1 | -12.9 | -32.6 | -10.6
Nc1ccc(-c2nc3ccc(-c4nc5ccc(N)cc5[nH]4)cc3[nH]2)cc1 | 1.33 | -6.2 | -2.58
Oc1c(I)cc(I)c(O)c1I [riodoxol] | -5.43 | 2.24 | -3.17
CCN(CC)CCCC(C)Nc1ccnc2cc(Cl)ccc12 (stereo not drawn) [Chloroquine Diphosphate] | -13.4 | 1.31 | 0.365
Nc1ccc(S(=O)(=O)Nc2cnc3ccccc3n2)cc1 | -31.3 | -4.7 | -1.83
Nc1cccc2c1C(=O)N(C1CCC(=O)NC1=O)C2=O (stereo not drawn) [Pomalidomide] | 92.7 | 2.03 | 81.4
NS(=O)(=O)c1ccc(S(=O)(=O)Nc2cccc3c(Cl)c[nH]c23)cc1 [Indisulam] | -6.45 | -24.4 | -3.02
Cc1coc2c1C(=O)C(=O)c1c-2ccc2c1CCCC2(C)C [Tanshinone IIA (Tanshinone B)] | 18.3 | 5.29 | 0.345
COC(=O)c1c(C)[nH]c(C)c1C(=O)c1ccccc1Cc1ccccc1 | -37.4 | 36.9 | 66.8
CO[C@H]1/C=C/O[C@@]2(C)Oc3c(C)c(O)c4c(O)c(c5c(c4c3C2=O)=NC2(CCN(CC(C)C)CC2)N=5)NC(=O)C(C)=CC=CC(C)[C@H](O)[C@@H](C)[C@@H](O)[C@@H](C)[C@H](OC(C)=O)[C@@H]1C (stereo partly drawn) [Rifabutin] | 0.83 | 3.92 | -0.05
CCN(CC)CCCN(c1ccccc1)C1Cc2ccccc2C1 [aprindine] | 2.2 | 4.05 | 1.23
OCCCNc1cc(-c2ccnc(Nc3cccc(Cl)c3)n2)ccn1 | 14.5 | -34.4 | -12.8
Nc1ncn([C@H]2C[C@H](O)[C@@H](CO)O2)c(=O)n1 [decitabine] | 27.4 | -31.5 | -10.8
CCCCc1ccc2[nH]c(NC(=O)OC)nc2c1 [parbendazole] | -10.3 | -34.4 | -11.7
CCc1c2c(nc3ccc(O)cc13)-c1cc3c(c(=O)n1C2)COC(=O)[C@]3(O)CC | 36.8 | -33.9 | -13
FC(F)(F)c1cc(NC(=S)Nc2ccc(Br)cc2-c2nnn[nH]2)cc(C(F)(F)F)c1 | -39 | -37.2 | -1.23

Structure (SMILES) | inhibition of IKZF1 HTRF signal [1] [%] | relative growth in counter assay (HEK293FT dCK*-only) [%] | relative growth recovery (HEK293FT dCK*-IKZF1) [%]
COc1ccc(-c2nc3cc(C4=NNC(=O)CC4C)ccc3[nH]2)cc1 (stereo not drawn) [Pimobendan (Vetmedin)] | -8.62 | -0.97 | -0.495
CCc1nc(N)nc(N)c1-c1ccc(Cl)cc1 | 18 | 3.95 | -0.245
CC1(S(=O)(=O)[O-])CC(=O)c2ccccc2C1=O (stereo not drawn) [menadione-bisulfite] | 9.55 | -12.2 | -7.9
NS(=O)(=O)Cc1noc2ccccc12 [zonisamide] | -28.2 | 2.4 | -2.26
O=c1c(O)c(-c2cc(O)c(O)c(O)c2)oc2cc(O)cc(O)c12 [Myricetin (Cannabiscetin)] | 18.8 | -1.64 | -0.905
CC[C@@]1(O)C(=O)OCc2c1cc1n(c2=O)Cc2c-1nc1cc(F)c(C)c3c1c2[C@@H](N)CC3.CS(=O)(=O)O [Exatecan Mesylate] | -4.98 | -35.8 | -15.4
CO[C@H]1O[C@@H]2O[C@@]3(C)CC[C@H]4[C@H](C)CC[C@@H]([C@H]1C)[C@@]24OO3 [Artemether] | -26.4 | -14.4 | -5.75
COc1ccc(/C=C/C(=O)/C=C(O)/C=C/c2ccc(OC)c(OC)c2)cc1OC [Dimethylcurcumin, ASC-J9] | -40.7 | -25.6 | -5.62
COc1cc([C@@H]2c3cc4c(cc3[C@@H](O[C@@H]3O[C@@H]5CO[C@@H](C)O[C@H]5[C@H](O)[C@H]3O)[C@H]3COC(=O)[C@H]23)OCO4)cc(OC)c1O [Etoposide] | -29.2 | -34.7 | -12.5
O=C(Nc1nc(-c2cc(Cl)cs2)c(N2CCN(C3CCCCC3)CC2)s1)c1cnc(N2CCC(C(=O)O)CC2)c(Cl)c1 [Avatrombopag] | -35.6 | -3.51 | 1.31
O=C(Nc1ccc(Cl)cc1)Nc1ccc(Cl)c(Cl)c1 [Triclocarban] | 15.1 | 3.72 | -1.68
Nc1ccc2ncnc(NCCc3ccc(Oc4ccccc4)cc3)c2c1 | 20.9 | -8.23 | -2.79
COc1cc2c(cc1OC)[C@@H]1Cc3ccc(OC)c(OC)c3CN1CC2 [Rotundine] | 14.2 | -31.5 | -10.7
CN1CCN(CCCN2c3ccccc3Sc3ccc(C(F)(F)F)cc32)CC1 | 5.07 | 23.1 | 3.05
C[C@@H]1CC(=O)c2c(ccc3c2C(=O)c2cccc(O)c2C3=O)C1 [ochromycinone] | 14.5 | 6.7 | -2.08
